According to PubChem BioAssay (EPA / NIEHS):
Activity calls are given as the source filed them. The calls were made as follows: active = hit-call score of the fitted dose curve at least 0.9, where 1 is the maximum; inactive = score below 0.9.

Tests used:
[1] = read-out: Tumor necrosis factor receptor superfamily member 6 (Homo sapiens) (UniProt P25445); experiment: LTEA_HepaRG_FAS: Life Technologies and Expression Analysis (LTEA) Assay for Fas cell surface death receptor (FAS) using HepaRG (AID 2283447); conditions: mRNA level, 48 h; actives raise or lower the signal
In short: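 Differentiated HepaRG cells in serum-free induction medium were exposed 48 h to 8 half-log concentrations up to 100 uM in 0.5% DMSO, in duplicate. FAS mRNA was measured by qRT-PCR normalised to ACTB, GAPDH and POLR2A; bidirectional fit versus DMSO.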

[2] = read-out: Fatty acid synthase (Homo sapiens) (UniProt P49327); experiment: LTEA_HepaRG_FASN: Life Technologies and Expression Analysis (LTEA) Assay for Fatty Acid Synthase (FASN) using HepaRG (AID 2283448); conditions: mRNA level, 48 h; actives raise or lower the signal;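 as to AC50: differentiated human HepaRG liver cells in serum-free induction medium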
In short: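 Differentiated HepaRG cells in serum-free induction medium exposed 48 h in duplicate to eight half-log concentrations, top 100 uM, 0.5% DMSO. FASN mRNA by qRT-PCR normalised to ACTB, GAPDH, POLR2A; bidirectional fit versus DMSO.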

[3] = read-out: Cyclin D2 (CCND2), CCND2 (gene 894); experiment: LTEA_HepaRG_CCND2: Life Technologies and Expression Analysis (LTEA) Assay for Cyclin D2 (CCND2) using HepaRG (AID 2283449); conditions: mRNA level, 48 h; actives raise or lower the signal;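 also: CCND2 transcript measured by TaqMan qRT-PCR and normalised to three housekeeping genes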
In short: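 Chemicals in 0.5% DMSO, eight half-log concentrations from 100 uM top, were applied in duplicate for 48 h to human HepaRG cells in serum-free induction medium. CCND2 mRNA by TaqMan qRT-PCR, normalised to ACTB/GAPDH/POLR2A; bidirectional fit versus DMSO.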

[4] = read-out: Cyclin Dependent Kinase Inhibitor 1A (CDKN1A), CDKN1A (gene 1026); experiment: LTEA_HepaRG_CDKN1A: Life Technologies and Expression Analysis (LTEA) Assay for Cyclin Dependent Kinase Inhibitor 1A (CDKN1A) using HepaRG (AID 2283450); conditions: mRNA level, 48 h; actives raise or lower the signal
In short: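 Gain or loss of CDKN1A transcript is scored by bidirectional fitting against 0.5% DMSO vehicle. Human HepaRG cultures receive chemicals for 48 h across an 8-point series peaking at 100 uM; expression comes from qRT-PCR.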

[5] = read-out: Cyclin D1 (CCND1), CCND1 (gene 595); experiment: LTEA_HepaRG_CCND1: Life Technologies and Expression Analysis (LTEA) Assay for Cyclin D1 (CCND1) using HepaRG (AID 2283451); conditions: mRNA level, 48 h; actives raise or lower the signal
In short: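 Expression change is measured by qRT-PCR in HepaRG cells after 48 h treatment across eight concentrations topping at 100 uM, with duplicate wells and DMSO (0.5%) serving as baseline for bidirectional fitting.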

[6] = read-out: catalase (CAT), CAT (gene 847); experiment: LTEA_HepaRG_CAT: Life Technologies and Expression Analysis (LTEA) Assay for catalase (CAT) using HepaRG (AID 2283452); conditions: mRNA level, 48 h; actives raise or lower the signal
In short: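 HepaRG cells in serum-free induction medium, 0.5% DMSO vehicle, exposed 48 h in duplicate over 8 half-log concentrations from 100 uM. CAT mRNA measured by qRT-PCR, normalized to ACTB, GAPDH, POLR2A; bidirectional fit versus DMSO.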

[7] = read-out: flavin-containing dimethylaniline monooxygenases 3 (FMO3), FMO3 (gene 2328); experiment: LTEA_HepaRG_FMO3: Life Technologies and Expression Analysis (LTEA) Assay for flavin-containing dimethylaniline monooxygenases 3 (FMO3) using HepaRG (AID 2283453); conditions: mRNA level, 48 h; actives raise or lower the signal
In short: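 Differentiated HepaRG cells in serum-free induction medium, exposed 48 h in duplicate to 8 half-log concentrations up to 100 uM in 0.5% DMSO. FMO3 mRNA by qRT-PCR, normalized to ACTB, GAPDH, POLR2A; bidirectional fit vs DMSO.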

[8] = read-out: Cytochrome P450 (CYP1A1), CYP1A1 (gene 1543); experiment: LTEA_HepaRG_CYP1A1: Life Technologies and Expression Analysis (LTEA) Assay for Cytochrome P450 (CYP1A1) using HepaRG (AID 2283454); conditions: mRNA level, 48 h; actives raise or lower the signal
In short: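 Using HepaRG cultures with 0.5% DMSO as vehicle, eight-concentration exposures (max 100 uM) lasted 48 h. Transcript levels were measured by TaqMan qRT-PCR and normalized to ACTB, GAPDH and POLR2A.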

[9] = read-out: CFLAR gene, CFLAR (gene 8837); experiment: LTEA_HepaRG_CFLAR: Life Technologies and Expression Analysis (LTEA) Assay for CFLAR gene using HepaRG (AID 2283455); conditions: mRNA level, 48 h; actives raise or lower the signal
In short: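 Differentiated HepaRG cells in serum-free induction medium were exposed 48 h in duplicate to eight half-log concentrations up to 100 uM in 0.5% DMSO; mRNA measured by TaqMan qRT-PCR, normalized to ACTB, GAPDH, POLR2A; bidirectional fitting versus DMSO.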

[10] = read-out: Forkhead box O1 (FOXO1), FOXO1 (gene 2308); experiment: LTEA_HepaRG_FOXO1: Life Technologies and Expression Analysis (LTEA) Assay for Forkhead box O1 (FOXO1) using HepaRG (AID 2283456); conditions: mRNA level, 48 h; actives raise or lower the signal
In short: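 Differentiated HepaRG cells, in serum-free induction medium with 0.5% DMSO, exposed 48 h in duplicate to 8-point half-log series from 100 uM. FOXO1 mRNA measured by TaqMan qRT-PCR, normalized to ACTB, GAPDH, POLR2A; bidirectional fit versus DMSO.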

[11] = CEETOX_H295R_OHPREG: CeeTox H295R High-throughput Steroidogenesis Assay for OH-Pregnenolone (OHPREG) (AID 2283434); conditions: actives raise or lower the signal
In short: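 H295R cells pre-stimulated 48 h with 10 uM forskolin, then exposed 48 h to chemical in 0.1% DMSO. 17alpha-hydroxypregnenolone in medium quantified by MTBE extraction and HPLC-MS/MS; bidirectional fit versus DMSO, viability checked by MTT.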

[12] = CEETOX_H295R_ESTRADIOL: CeeTox H295R High-throughput Steroidogenesis Assay for Estradiol (AID 2283440); conditions: actives raise or lower the signal;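 also: estradiol secreted into medium quantified by LC-MS/MS after dansyl derivatisation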
In short: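 Readout is estradiol in conditioned medium, quantified by reverse-phase HPLC-MS/MS against a 7-point standard curve. Cells: H295R, forskolin-stimulated, then dosed 48 h in 0.1% DMSO; activity fitted in both directions relative to DMSO.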

[13] = CEETOX_H295R_ESTRONE: CeeTox H295R High-throughput Steroidogenesis Assay for Estrone (AID 2283441); conditions: actives raise or lower the signal;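 also: estrone secreted into medium measured by LC-MS/MS after dansyl derivatization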;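 as to AC50: human adrenal H295R cells prestimulated with forskolin for two days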
In short: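 H295R cells prestimulated 48 h with 10 uM forskolin, then exposed 48 h to chemicals in 0.1% DMSO final; estrone in medium extracted with MTBE, dansyl-derivatized, quantified by HPLC-MS/MS; bidirectional fitting versus DMSO, viability by MTT.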

[14] = CEETOX_H295R_PROG: CeeTox H295R High-throughput Steroidogenesis Assay for Progesterone (PROG) (AID 2283442); conditions: actives raise or lower the signal;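 as to AC50: human H295R adrenal cells primed with 10 µM forskolin before dosing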
In short: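 Measured analyte is progesterone secreted by H295R cells at 48 h of chemical treatment, following 10 uM forskolin priming. Quantitation used HPLC-MS/MS against a 7-point standard curve; cytotoxicity was checked by MTT absorbance.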

[15] = CEETOX_H295R_ANDR: CeeTox H295R High-throughput Steroidogenesis Assay for Androstenedione (ANDR) (AID 2283436); conditions: actives raise or lower the signal
In short: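 H295R cells, following OECD 456 with minor changes, exposed to chemicals for 48 h. Androstenedione in the medium was quantified by HPLC-MS/MS after MTBE extraction. Fitting was bidirectional versus DMSO; chemicals were diluted until MTT viability was ≥70%.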

[16] = CEETOX_H295R_CORTIC: CeeTox H295R High-throughput Steroidogenesis Assay for Corticosterone (CORTIC) (AID 2283437); conditions: actives raise or lower the signal;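 also: corticosterone secreted into medium quantified by mass spectrometry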;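 as to AC50: human H295R adrenal cells prestimulated with forskolin before chemical exposure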
In short: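 H295R adrenal cells prestimulated 48 hours with 10 uM forskolin, then exposed 48 hours to chemical in 0.1% DMSO. Corticosterone in medium measured by HPLC-MS/MS after MTBE extraction; MTT viability in the same wells; bidirectional fit versus DMSO.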

[17] = CEETOX_H295R_CORTISOL: CeeTox H295R High-throughput Steroidogenesis Assay for Cortisol (AID 2283438); conditions: actives raise or lower the signal;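 also: cortisol secreted into medium quantified by LC-MS/MS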
In short: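 Forskolin-primed H295R cells (10 uM, 48 h) treated 48 h with test chemical in 0.1% DMSO. Cortisol in medium quantified by MTBE extraction and HPLC-MS/MS; bidirectional fit vs DMSO, MTT viability in same wells.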

[18] = CEETOX_H295R_DOC: CeeTox H295R High-throughput Steroidogenesis Assay for DOC (AID 2283439); conditions: actives raise or lower the signal
In short: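 H295R cells prestimulated 48 h with 10 uM forskolin, then exposed 48 h to test chemical (0.1% DMSO final). Medium 11-deoxycorticosterone measured by HPLC-MS/MS after MTBE extraction; bidirectional fit vs DMSO, viability checked by MTT in same wells.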

[19] = CEETOX_H295R_TESTO: CeeTox H295R High-throughput Steroidogenesis Assay for Testosterone (TESTO) (AID 2283457); conditions: actives raise or lower the signal;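 as to AC50: cells exposed to chemicals for 48 h before medium collection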
In short: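 Steroidogenesis in H295R cells following OECD 456 with minor changes; 48 h exposure. Medium testosterone by HPLC-MS/MS, DMSO as baseline, with MTT viability run in parallel.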

Measured: AC50

Sequence of Fatty acid synthase (Homo sapiens) (P49327 whole entry, looked up): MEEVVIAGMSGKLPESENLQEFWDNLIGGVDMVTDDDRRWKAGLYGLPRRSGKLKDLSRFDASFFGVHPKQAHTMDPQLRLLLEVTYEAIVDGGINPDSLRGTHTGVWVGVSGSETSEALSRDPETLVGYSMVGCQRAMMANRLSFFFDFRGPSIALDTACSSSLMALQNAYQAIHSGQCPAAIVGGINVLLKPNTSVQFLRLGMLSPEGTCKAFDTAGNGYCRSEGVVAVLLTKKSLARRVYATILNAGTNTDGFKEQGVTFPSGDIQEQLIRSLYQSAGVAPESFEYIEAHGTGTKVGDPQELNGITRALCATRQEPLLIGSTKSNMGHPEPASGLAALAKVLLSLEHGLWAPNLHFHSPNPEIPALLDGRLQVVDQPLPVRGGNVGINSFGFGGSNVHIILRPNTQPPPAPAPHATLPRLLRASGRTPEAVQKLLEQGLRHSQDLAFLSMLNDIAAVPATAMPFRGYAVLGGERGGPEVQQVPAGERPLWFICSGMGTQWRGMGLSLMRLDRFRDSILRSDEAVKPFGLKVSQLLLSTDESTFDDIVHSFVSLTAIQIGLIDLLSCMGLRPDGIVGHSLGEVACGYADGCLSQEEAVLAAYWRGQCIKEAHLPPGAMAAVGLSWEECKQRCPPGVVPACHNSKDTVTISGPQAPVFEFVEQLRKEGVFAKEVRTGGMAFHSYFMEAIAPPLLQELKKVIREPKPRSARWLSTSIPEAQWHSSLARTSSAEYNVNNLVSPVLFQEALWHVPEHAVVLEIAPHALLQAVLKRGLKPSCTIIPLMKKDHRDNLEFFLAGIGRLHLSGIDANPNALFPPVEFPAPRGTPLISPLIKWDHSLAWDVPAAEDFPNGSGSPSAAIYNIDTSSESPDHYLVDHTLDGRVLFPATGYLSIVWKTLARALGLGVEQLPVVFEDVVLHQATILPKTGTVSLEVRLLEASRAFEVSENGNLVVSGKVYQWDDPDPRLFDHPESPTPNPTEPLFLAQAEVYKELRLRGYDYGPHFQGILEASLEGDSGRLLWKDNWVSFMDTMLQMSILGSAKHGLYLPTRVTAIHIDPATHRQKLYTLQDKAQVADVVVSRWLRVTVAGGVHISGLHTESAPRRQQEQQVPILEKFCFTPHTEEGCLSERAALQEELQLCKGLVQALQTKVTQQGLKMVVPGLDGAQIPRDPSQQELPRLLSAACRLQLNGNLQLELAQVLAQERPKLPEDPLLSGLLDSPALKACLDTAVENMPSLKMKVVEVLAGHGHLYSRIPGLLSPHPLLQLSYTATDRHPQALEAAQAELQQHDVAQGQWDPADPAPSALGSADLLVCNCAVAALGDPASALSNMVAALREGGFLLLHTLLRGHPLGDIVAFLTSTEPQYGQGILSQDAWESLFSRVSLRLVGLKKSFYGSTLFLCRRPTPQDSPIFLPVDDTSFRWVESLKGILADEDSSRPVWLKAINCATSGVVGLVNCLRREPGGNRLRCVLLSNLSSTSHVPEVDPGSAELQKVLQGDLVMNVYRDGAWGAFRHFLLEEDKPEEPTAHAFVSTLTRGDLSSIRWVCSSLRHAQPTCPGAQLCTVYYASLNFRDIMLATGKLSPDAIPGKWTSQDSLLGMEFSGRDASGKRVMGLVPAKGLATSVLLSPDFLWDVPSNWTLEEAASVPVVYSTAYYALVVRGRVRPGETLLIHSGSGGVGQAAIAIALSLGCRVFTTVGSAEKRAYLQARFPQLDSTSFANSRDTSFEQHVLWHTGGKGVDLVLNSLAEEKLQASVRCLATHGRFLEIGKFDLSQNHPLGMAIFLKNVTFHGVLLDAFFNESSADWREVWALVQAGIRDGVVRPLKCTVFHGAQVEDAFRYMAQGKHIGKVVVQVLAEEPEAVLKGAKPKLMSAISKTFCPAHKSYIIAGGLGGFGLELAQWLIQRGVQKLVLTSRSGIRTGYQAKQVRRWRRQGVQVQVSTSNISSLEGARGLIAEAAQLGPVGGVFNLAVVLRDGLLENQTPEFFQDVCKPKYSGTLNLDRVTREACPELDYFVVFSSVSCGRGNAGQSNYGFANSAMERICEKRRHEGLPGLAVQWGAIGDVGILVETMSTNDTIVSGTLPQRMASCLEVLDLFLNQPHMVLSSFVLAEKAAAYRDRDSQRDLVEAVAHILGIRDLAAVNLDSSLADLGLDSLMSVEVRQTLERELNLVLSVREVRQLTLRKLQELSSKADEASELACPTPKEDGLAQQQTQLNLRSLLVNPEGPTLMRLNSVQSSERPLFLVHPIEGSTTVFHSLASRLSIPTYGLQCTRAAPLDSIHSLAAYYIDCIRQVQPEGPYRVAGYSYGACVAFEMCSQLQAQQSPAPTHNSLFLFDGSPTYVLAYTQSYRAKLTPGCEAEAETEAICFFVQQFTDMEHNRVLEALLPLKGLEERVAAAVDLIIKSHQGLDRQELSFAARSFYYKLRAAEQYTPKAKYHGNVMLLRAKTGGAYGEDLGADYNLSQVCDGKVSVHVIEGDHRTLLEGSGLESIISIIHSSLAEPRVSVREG

O=C(O)C(Cl)Cl
inactive: [1] | [2] | [3] | [4] | [5] | [6] | [7] | [8] | [9] | [10]

CCOP(=S)(Oc1ccc([N+](=O)[O-])cc1)c1ccccc1 (configuration not stated)
inactive: [11] | [12] | [13] | [1] | [2] | [3] | [4] | [6] | [7] | [9] | [10]
active: [14] 0.786 µM | [8] 14.3 µM

CCNc1nc(Cl)nc(NC(C)(C)C)n1
inactive: [15] | [16] | [17] | [18] | [12] | [14] | [1] | [2] | [3] | [4] | [6] | [7] | [9] | [10] | [19]
active: [11] 9.93 µM | [13] 1.51 µM | [8] 22.7 µM

CC(C)(C)c1ccc(O)cc1
inactive: [11] | [14] | [1] | [2] | [3] | [4] | [6] | [7] | [9] | [10]

Cc1cccc(N)c1
inactive: [11] | [14] | [2] | [3] | [4] | [6] | [7] | [9] | [10]
active: [8] 50.2 µM

Nc1ccc([N+](=O)[O-])cc1Cl
inactive: [11] | [15] | [16] | [17] | [18] | [14] | [19]

COP(N)(=S)OC
inactive: [11] | [15] | [16] | [17] | [18] | [14] | [19]

Nc1ccc2ccccc2c1
inactive: [11] | [12] | [13] | [1] | [4] | [6] | [7] | [9] | [10]
active: [14] 13.8 µM | [2] 10.6 µM | [8] 23.5 µM

O=P(Oc1ccccc1)(Oc1ccccc1)Oc1ccccc1
active: [11] 3.68 µM | [14] 1.37 µM | [4] 77.7 µM | [8] 26 µM
inactive: [16] | [17] | [18] | [12] | [1] | [2] | [3] | [6] | [7] | [9] | [10]

CC(C)Nc1ccc(Nc2ccccc2)cc1
inactive: [11] | [16] | [17] | [18] | [12] | [13] | [14]

CCCCc1ccc(O)cc1
active: [16] 28.3 µM | [17] 28.4 µM | [13] 32.2 µM
inactive: [11] | [18] | [12] | [14]

CO/N=C(/C(=O)OC)c1ccccc1COc1ccccc1C
inactive: [16] | [18]
active: [11] 13.1 µM | [15] 21.2 µM | [17] 9.52 µM | [14] 4.24 µM | [19] 9.76 µM

Oc1ccc(I)cc1
inactive: [11] | [16] | [17] | [18] | [12] | [13]
active: [14] 17 µM

O=S(=O)(c1ccc(O)cc1)c1ccc(O)cc1
inactive: [11] | [16] | [13]
active: [17] 28.4 µM | [18] 3.31 µM | [12] 18.3 µM | [14] 1.32 µM
